Results on 14 molecules are retold here after PubChem BioAssay (NCI).

The structures appear in SMILES notation. Compounds without any hit were thinned out: in the full panel of roughly 83,000, 20% have a hit.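 Assay: single dose, 48 h. Readout: percent growth (0 = no net growth; negative = cell death). Active: <10.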 Unmarked numbers belong to inactive results. Calls of active or inactive are those of the source.

Some test systems named below: T-47D breast; BT-549 breast; MDA-MB-435 melanoma; SW-620 colon; MCF7 breast; HCT-116 colon; HCC-2998 colon; KM12 colon; MDA-MB-468 breast.
What all share (test): NCI-60 one-dose screen, 48 h (100 = growth as untreated, 0 = no growth, -100 = all killed)
Common to all, as to conditions: 10 µM

Consider `Nc1nc(-c2ccccc2)cc(-c2cc3ccccc3nc2Cl)n1`, for which the growth in the assay with T-47D breast is 73.7%; with BT-549 breast, 82.2%; with MDA-MB-435 melanoma, 94.9%; in the assay on SW-620 colon, 62.7%; in the assay with MCF7 breast, 18.4%; in the assay with HCT-116 colon, 33.7%. Besides, the growth in the assay with HCC-2998 colon is 103%; in the assay on KM12 colon, 71.7%; in the assay on MDA-MB-468 breast, 77%.

`O=C(NCCCCCCCCCC[P+](c1ccccc1)(c1ccccc1)c1ccccc1)c1ccc(-n2nc(-c3ccccc3O)nc2-c2ccccc2O)cc1`: the growth with T-47D breast is -51.9% (active); with BT-549 breast it was -87.4% (active); in the assay on MDA-MB-435 melanoma, -81.3% (active); with SW-620 colon, -60.9% (active); in the assay on MCF7 breast it was -87% (active); in the assay on HCT-116 colon it was -79.4% (active). Also, the growth with HCC-2998 colon was -99.5% (active); in the assay on KM12 colon, -27.1% (active); with MDA-MB-468 breast, -87.7% (active).

Regarding `COc1ccc(-c2cc(-c3cc(C(=O)c4ccccc4)n4ccc(C)cc34)nc(N)c2C#N)cc1`, the growth with T-47D breast was 65.1%; with BT-549 breast, 22.4%; in the assay with MDA-MB-435 melanoma it was 78.5%; in the assay with SW-620 colon, 78.9%; in the assay on MCF7 breast, 53.3%; with HCT-116 colon, 58.1%. Moreover, the growth is 80.9% with HCC-2998 colon, 85.4% with KM12 colon and 48.6% with MDA-MB-468 breast.

Turning to `O=C(Nc1ccc(OCC(=O)c2ccccc2)cc1)Nc1ccc(Cl)c(C(F)(F)F)c1`, the growth was 3.26% (active) in the assay on T-47D breast; 33.7% with BT-549 breast; -25.4% (active) in the assay with MDA-MB-435 melanoma; 32% with SW-620 colon; 35% in the assay on MCF7 breast; 29.6% in the assay with HCT-116 colon. The values for the growth in the assay with HCC-2998 colon, with KM12 colon and in the assay on MDA-MB-468 breast were 28.6%, 1.99% (active) and -5.5% (active), respectively.

Turning to `CN1CCN(c2ccc(Nc3nc(N4CCN(S(=O)(=O)c5ccc(F)cc5)CC4)c4sccc4n3)cc2)CC1`, the growth in the assay on T-47D breast is -62.7% (active); in the assay on BT-549 breast, 65.2%; in the assay with MDA-MB-435 melanoma, -100% (active); in the assay with SW-620 colon it was -63.8% (active); with MCF7 breast it was -77.6% (active); in the assay with HCT-116 colon, -51.1% (active). The growth was -90.7% (active) in the assay with HCC-2998 colon, -74.8% (active) with KM12 colon and -96.7% (active) in the assay with MDA-MB-468 breast.

Consider `Cc1cc(=O)oc2cc(OCCCCOc3ccc(/C=C/C(=O)Nc4ccccc4[N+](=O)[O-])cc3)ccc12`, for which the growth was 100% with T-47D breast; 117% in the assay with BT-549 breast; 112% in the assay on MDA-MB-435 melanoma; 114% with SW-620 colon; 97% with MCF7 breast; 115% in the assay on HCT-116 colon. The growth in the assay with HCC-2998 colon was 120%; in the assay on KM12 colon, 109%; with MDA-MB-468 breast, 169%.

As to `N#Cc1ccc(-c2nn(-c3ccc(C(=O)O)cc3)cc2CNc2ccc(Cl)cc2)cc1`, the growth in the assay with T-47D breast is 74.3%; with BT-549 breast it was 62.6%; with MDA-MB-435 melanoma, 89.7%; in the assay with SW-620 colon it was 87.2%; with MCF7 breast, 70.8%; in the assay on HCT-116 colon, 53.8%. Besides, the growth with HCC-2998 colon is 89.4%; in the assay with KM12 colon it was 67%; in the assay with MDA-MB-468 breast, 116%.

For `CCCn1c(=O)c2[nH]c(-c3ccc(OCc4nc5ccccc5[nH]4)cc3)nc2n(CCC)c1=O`, the growth is 59.9% in the assay on T-47D breast; 21.1% with BT-549 breast; 67% in the assay on MDA-MB-435 melanoma; 46.8% in the assay on SW-620 colon; 17.4% with MCF7 breast; 5.38% (active) in the assay on HCT-116 colon. Also, the growth in the assay with HCC-2998 colon was 64.8%; in the assay on KM12 colon, 63.8%; in the assay with MDA-MB-468 breast it was 23.6%.

For `CC(C)(C)c1ccc(NCc2cn(-c3ccc(C(=O)O)cc3)nc2-c2ccc(C#N)cc2)cc1`, the growth was 21.4% with T-47D breast; -2.13% (active) in the assay with BT-549 breast; 34% in the assay with MDA-MB-435 melanoma; 32.2% in the assay on SW-620 colon; 6.04% (active) in the assay with MCF7 breast; -13.9% (active) with HCT-116 colon. For the same molecule, the figures for the growth with HCC-2998 colon, in the assay with KM12 colon and in the assay on MDA-MB-468 breast were -66.6% (active), -38.3% (active) and 19%, respectively.

As to `CCOC(=O)C1=C(N)N(c2ccccc2)C2=C(C(=O)CC(C)(C)C2)C1c1ccc(Cl)cc1` (stereo unspecified), the growth in the assay with T-47D breast was 29.5%; in the assay with BT-549 breast, 43.2%; in the assay on MDA-MB-435 melanoma it was 22%; in the assay on SW-620 colon, 27.9%; in the assay with MCF7 breast, 17.4%; in the assay on HCT-116 colon it was 18.7%. Also, the growth in the assay on HCC-2998 colon was 42.9%; with KM12 colon, 17.9%; with MDA-MB-468 breast, 33.2%.

As for `Cc1ccc(C(C)C)cc1NC(=O)c1ccccc1N(C)C`, the growth is 57.1% in the assay on T-47D breast; 102% in the assay on BT-549 breast; 95% with MDA-MB-435 melanoma; 106% in the assay with SW-620 colon; 82.8% in the assay with MCF7 breast; 68.3% in the assay with HCT-116 colon. Further, the growth in the assay on HCC-2998 colon was 96.7%; in the assay with KM12 colon, 86.7%; in the assay on MDA-MB-468 breast, 71.9%.

With `O=C1Nc2cc(-c3ccc(NC(=O)c4cccs4)cc3)ccc2/C1=C/c1ccc[nH]1`, the growth is 22.2% in the assay with T-47D breast; 91.7% in the assay on BT-549 breast; 102% in the assay with MDA-MB-435 melanoma; 60.3% in the assay on SW-620 colon; -12.7% (active) with MCF7 breast; 53.3% with HCT-116 colon. Further, the growth with HCC-2998 colon was 79.5%; in the assay with KM12 colon, 39.3%; in the assay with MDA-MB-468 breast, -19.7% (active).

Take `O=C(CNc1nc(-c2ccccc2)cs1)Nc1cccc(Cl)c1`: the growth with T-47D breast was 7.64% (active); in the assay with BT-549 breast, 25.8%; in the assay on MDA-MB-435 melanoma it was 42.1%; with SW-620 colon, 35.9%; with MCF7 breast, 21.8%; in the assay with HCT-116 colon, 27.6%. Also, the growth in the assay on HCC-2998 colon was 33.2%; in the assay with KM12 colon it was 23.6%; in the assay on MDA-MB-468 breast it was 10.7%.

As for `O=C(N/N=C/c1ccc(B(O)O)o1)c1[nH]c2ccc(Br)cc2c1-c1ccccc1`, the growth in the assay with T-47D breast is 36.4%; in the assay with BT-549 breast it was 41%; with MDA-MB-435 melanoma, -53.2% (active); in the assay on SW-620 colon, 26.2%; in the assay with MCF7 breast it was 13.8%; in the assay with HCT-116 colon, 7.23% (active). The results for the growth in the assay with HCC-2998 colon, with KM12 colon and in the assay on MDA-MB-468 breast were 8.58% (active), 15.4% and -3.94% (active), respectively.
